# Bioassay records as filed in PubChem.
# A selection: hits, their analogues and other compounds. The true share with any hit is near 1.5%.
# eIF4H FP inh: inhibitors of RNA binding by human eIF4H. eIF4H fluorescence polarization binding assay. AID 2012. 290,000 compounds, 0.94% hits. Q15056. inhibition, % at 35 µM;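 note: calls also rest on retests at 20 µM and on dose response follow-up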
# PABP FP inh: blocks human PABP binding to poly(A) RNA; calls only at 35 µM; 290,000 compounds, 1% hits; P11940; fluorescence polarization;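 note: calls also rest on retests at 20 µM and on dose response follow-up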
# PABP1 MLLE inh: blocks PAM2 peptide binding to the PABP1 MLLE domain | P11940 | GST-MLLE / FITC-PAM2 fluorescence polarization | inhibition, % at 20 µM | 360,000 compounds, 0.36% hits | AID 588489; in the data active = inhibition above about 35%, passing the limit was not always enough;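 note: plate controls were DMSO wells with GST-MLLE for no effect and wells lacking GST-MLLE protein for full effect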
# eIF4E 4G PPI: eIF4E/eIF4G interaction inhibition in translation initiation; P63073+Q04637; TR-FRET eIF4E-eIF4GI(517-606) binding, 2 h; inhibition, % at 21.7 µM; 220,000 compounds, 0.37% hits;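 active = inhibition above about 30%, limit read from the data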;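 note: 0% = full FRET control wells and 100% = background wells lacking eIF4GI fragment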
# Starred values were filed as active, the others as inactive; i = inactive; ? = inconclusive; . = no result shown; + = active, no number; [ ] = dose if it differs, or a comment. Unless noted, the rule behind the calls is not given here.
SMILES,eIF4H FP inh,PABP FP inh,PABP1 MLLE inh,eIF4E 4G PPI
COc1ccc2nc(N3CCCC3)c(C#N)cc2c1,?,?,31.4,14.9
COc1ccc(N2Cc3ccccc3C2=O)cc1,-1.3,i,3.3,.
CC1CCN(C(=S)c2ccccc2O)CC1,-13.1,i,30.1,30.7*[fluorescence artefact?]
COc1ccc(NC(=O)CCS(=O)(=O)c2ccc(Br)s2)cc1,91.4*,i,-1.0,.
COc1ccc2c(c1)c1nc3ccccc3nc1n2CC(=O)OC(C)C,127.3,+,70.3,-22.0
CC(=O)C1=C(C)NC(SCC(=O)c2cc(Cl)ccc2Cl)=C(C#N)C1c1ccco1 (configuration not stated),0.2,i,-24.6,.
N#Cc1c(=O)c2nc(NCCCO)ncc2n2c(=O)c3ccccc3[nH]c12,78.1*,+,16.4,-0.6
CC(C)(C)OC(=O)N1CCC(NC(=O)c2[nH]c(C(F)(F)F)nc2-c2ccccc2)CC1,.,.,-9.3,.
O=C(NC12CC3CC(CC(C3)C1)C2)c1cnccn1,9.7,i,46.2*,0.1
O=C1SC(c2ccccc2)=N/C1=C/c1ccco1,50.5*,+,1.3,-1.8
O=C(OCc1cn([C@@H]2CN(C(=O)c3cccs3)[C@@H](c3ccc(Cl)cc3)C[C@H]2O)nn1)c1ccccc1,.,.,-12.4,.
Cn1nc(C(C)(C)C)cc1C(=O)O,-10.4,i,8.4,3.4
N=c1c(C(=O)NCc2ccc(F)cc2)cc2c(=O)n3ccccc3nc2n1Cc1ccco1,48.2,i,-17.9,-9.1
CC(C)(C)OC(=O)N1CCN(C(=O)c2ncn3c2c(=O)[nH]c2ccccc23)CC1,.,.,-4.9,.
CCC(C)C(=O)N1c2ccccc2C(=C2SC(C(=O)OC)=C(C(=O)OC)S2)C(=S)C1(C)C (configuration not stated),-8.2,i,46.0*,1.1
CCCCCc1c(O)nc(SCCN(C)C)[nH]c1=O,-7.8,i,1.8,0.6
Cc1cc(C)c(S(=O)(=O)/N=C2\C=C(Nc3ccc(C(=O)O)cc3)C(=O)c3ccccc32)c(C)c1,60.4*,+,8.2,.
CCOC(=O)C1=C(O)/C(=C/c2ccc(-c3ccccc3C(=O)O)o2)SC1=Nc1ccc(OC)cc1,78.4*,+,-75.3,1.6
CC(=O)Nc1ccc2c(COC(=O)CC3Sc4ccccc4NC3=O)cc(=O)oc2c1 (configuration not stated),?,+,-70.5,9.0
CC1=C(C#N)S(=O)(=O)C(C#N)C(c2ccccc2)C1 (configuration not stated),17.0,i,-5.9,95.5*
Cc1ccc(CN(C)C(=O)COC(=O)CSc2ccc([N+](=O)[O-])cc2)cc1,.,.,43.3*,.
O=C(C[n+]1ccccc1)c1ccc(NC(=O)c2ccccc2)cc1,-4.9,+,-121.4,19.4
COc1nccnc1NS(=O)(=O)c1ccc(NC(=S)NC(=O)c2cccc(F)c2)cc1,-10.1,i,29.1,3.4
Cc1ccc2c(Cl)cc(Cl)c(OCC(=O)NCc3ccco3)c2n1,97.6*,+,.,47.2*[fluorescence artefact?]
Oc1cccc(C(=S)N2CCCCC2)c1,-6.1,i,38.4*,0.3
SMILES,eIF4H FP inh,PABP FP inh,PABP1 MLLE inh,eIF4E 4G PPI
Cc1ccc(S(=O)(=O)/N=C2/C=C(C3C(=O)CC(C)(C)CC3=O)C(=O)c3ccccc32)cc1,6.0,i,44.3*,9.8
CC(C)c1ccc(NC(=O)C2(C)Cc3c(-c4ccc(C(N)=O)cc4)ccnc3O2)cc1 (configuration not stated),.,.,5.5,.
Fc1c(F)c(F)c(/C=N/NC(=S)Nc2cccnc2)c(F)c1F,-1.0,i,40.0*,2.7
CCCCNC(=S)Nc1ccc(OC)nc1,?,i,41.5*,-4.5
CN1C(=O)c2ccccc2NC(=O)[C@]12O[C@@H]2c1cccc(O)c1,88.4*,i,4.4,-15.4
NS(=O)(=O)c1ccc(N/C=C\C(=O)c2ccc(F)cc2)cc1,-4.1,i,-13.5,3.5
O=C(CSc1n[nH]c(=O)[nH]c1=O)N/N=C/c1ccccc1O,6.9,i,0.6,-5.6
COc1ccc(N2C(=O)CSC2c2ccc(F)cc2)cc1 (configuration not stated),-4.6,i,-6.1,.
C1CC2CN(c3nc4nonc4nc3N3CCSCC3)CCN2C1 (configuration not stated),59.9,i,51.6*,4.0
O=C(/C=C/c1cccs1)Nc1scc(-c2ccccc2)c1C(=O)O,8.1,i,-4.0,92.4*
COC(=O)Cn1c2ccc(C)cc2c2nc3ccccc3nc21,-3.6,i,6.1,.
Cc1c(CCO)c(=O)n2c([nH]c3ccccc32)c1C#N,-4.7,i,-1.8,.
CC1(Cc2ccc(C(F)(F)F)nc2)C(=O)Nc2cc(-c3ccccc3Cl)ccc21 (configuration not stated),.,.,6.4,.
O=C(O)c1ccc2c(c1)C(=O)/C(=C\c1ccco1)C2=O,107.0,i,28.7,6.5
